According to PubChem BioAssay AID1851 (National Center for Advancing Translational Sciences (NCATS), 2009):
Hit rate of the full screen: of about 16,000 compounds, about 5,100 (32%) were called active. Roughly 25% stayed inconclusive and do not appear here. Calls follow the shape of the dose curve; as a rule, active = well fitted curve in the direction sought with a large enough effect; inconclusive = small, poorly fitted or top-dose-only effect, or effect the other way; inactive = no such curve, though single readings can be large or run the other way. This is one part of the list.

target: Cytochrome P450 3A4 (Homo sapiens) (UniProt P08684); assay: Cytochrome panel assay with activity outcomes; conditions: recombinant CYP, pro-luciferin dealkylation, luminescence, p450-cyp3a4; series mostly up to 57.1 µM; activity, negative = inhibition: at the top concentration
% is scaled to controls: 0 for no effect and ±100 for the full control effect.

Sequence of Cytochrome P450 3A4 (Homo sapiens) (P08684 whole entry, looked up): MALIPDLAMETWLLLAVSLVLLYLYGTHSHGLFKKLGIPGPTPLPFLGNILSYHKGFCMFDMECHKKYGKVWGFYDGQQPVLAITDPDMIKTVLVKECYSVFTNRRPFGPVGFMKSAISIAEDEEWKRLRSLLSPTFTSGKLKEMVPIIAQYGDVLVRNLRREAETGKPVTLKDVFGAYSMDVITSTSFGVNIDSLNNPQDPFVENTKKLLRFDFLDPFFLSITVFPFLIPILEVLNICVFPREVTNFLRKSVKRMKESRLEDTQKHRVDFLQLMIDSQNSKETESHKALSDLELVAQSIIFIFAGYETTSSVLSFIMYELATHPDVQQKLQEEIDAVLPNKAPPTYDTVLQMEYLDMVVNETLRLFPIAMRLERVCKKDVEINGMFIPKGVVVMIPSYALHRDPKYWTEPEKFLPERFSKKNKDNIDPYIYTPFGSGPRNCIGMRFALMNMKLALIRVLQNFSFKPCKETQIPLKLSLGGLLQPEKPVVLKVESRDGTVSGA

SMILES	AC50	activity, negative = inhibition
COc1ccccc1CCn1c(=O)c(-c2cccc(Cl)c2)nc2cncnc21	6.31 µM (active)	
COc1ncc2nc(-c3ccc(Cl)cc3)c(=O)n(-c3ccccc3)c2n1		11.2% (inactive)
CC(=O)NS(=O)(=O)c1ccc(NC(=O)NC2CCCCC2)cc1		-6.87% (inactive)
NN(CC(=O)O)CC(=O)O		-4.66% [at 11.4 µM] (inactive)
COc1ccc(-c2cc(CNC(C)=O)on2)cc1		17.4% (inactive)
CCN(CC)C[C@@H]1CCCCN1CC(=O)N1c2ccccc2C(=O)Nc2cccnc21	12.6 µM (active)	
COc1ccc(NC(=O)CSc2nnc(Cc3cccn3C)n2CCc2ccccc2)c(OC)c1	2.24 µM (active)	
CCOc1ccc(NC(=S)N(Cc2ccc(N(C)C)cc2)Cc2ccco2)cc1	7.08 µM (active)	
CCCn1nc2cc(C(=O)NCCc3ccc(C)cc3)ccc2c1OCC	6.31 µM (active)	
CCOc1ccc(NC2=NCC(=O)N2Cc2cccs2)cc1	17.8 µM (active)	
O=C(NCc1ccccc1)c1ccc(S(=O)(=O)N2CCCc3ccccc32)cc1	10 µM (active)	
COc1ccc(C)cc1NC(=O)CCC(=O)Nc1nnc(C(F)(F)F)s1		1.53% (inactive)
CC1Cc2ccccc2N1C(=O)c1cc2c(=O)n3ccccc3nc2n1C (stereo not drawn)		-16.7% (inactive)
CCOC(=O)N1N=C(c2ccccc2)CC1(O)C(F)(F)F (stereo not drawn)		2.59% [at 11.4 µM] (inactive)
O=C(O)[C@H]1CCCC[C@@H]1c1c2ccc(=O)c(O)c-2oc2c(O)c(O)ccc12		-5.27% [at 11.4 µM] (inactive)
COc1ccc(-c2nnn(CC(=O)N(CC(=O)NCCC(C)C)Cc3cccs3)n2)cc1OC	12.6 µM (active)	
NS(=O)(=O)c1ccc(NCc2nc3ccccc3[nH]2)cc1		-19.2% [at 11.4 µM] (inactive)
CCN(CC)CCOc1ccc(Cc2ccccc2)cc1		4.64% (inactive)
Cn1nccc1C(=O)Nc1ccc(Cl)cc1		-16.2% (inactive)
O=C(c1ccc(Br)cc1)c1cc([N+](=O)[O-])ccc1N1CCCCC1	3.55 µM (active)	
Cc1cc(=O)c2ccccc2[nH]1		5.16% (inactive)
Cc1ccc(C(=O)CNc2nc3c(c(=O)[nH]c(=O)n3C)n2Cc2ccccc2)cc1	5.01 µM (active)	

SMILES	AC50	activity, negative = inhibition
CCCS(=O)(=O)N1CCCC(C(=O)NCCN2CCOCC2)C1 (stereo not drawn)		0.644% [at 11.4 µM] (inactive)
C#CCCCO/N=C1/C[C@@H](O)[C@@H](O)[C@@H]2[C@@H]3C(=O)N([C@@H](C)c4ccccc4)C(=O)[C@H]3CC[C@@H]12	3.98 µM (active)	
COC(=O)[C@@]1(Cc2ccc(F)cc2)[C@H]2c3cc(C(=O)N4CCCC4)n(Cc4ccc(C)c(F)c4F)c3C[C@H]2CN1C(=O)c1ccccc1	2.51 µM (active)	
O=C(c1cn(-c2ccccc2)nc1-c1cccs1)N1CCOCC1	15.8 µM (active)	
O=C1c2ccccc2C(=O)N1C[C@]1(C(=O)O)NCCS1(=O)=O		8.42% [at 11.4 µM] (inactive)
N#Cc1c(-c2ccc(Cl)cc2)nc2n(c1=O)CCCS2		-15.8% (inactive)
CCOC(=O)c1sc(NS(=O)(=O)c2ccccc2)nc1C		-13.8% (inactive)
COC(=O)[C@@]1(Cc2ccccc2)[C@H]2c3cc(C(=O)N4CCCC4)n(CCc4ccccn4)c3C[C@H]2CN1C(=O)c1ccccc1	2 µM (active)	
COc1ccc(S(=O)(=O)NCc2ccc(C(=O)N3CCN(c4ccccn4)CC3)cc2)cc1	15.8 µM (active)	
NC(=O)c1ccc(C2SCC(=O)N2Cc2ccccc2)cc1 (stereo not drawn)		8.69% (inactive)
COc1cccc([C@@H]2Oc3ccc(OC)cc3/C(=N/OC[C@@H](O)COCc3ccco3)[C@@H]2O)c1	3.16 µM (active)	
N=C(N)SCCCN		-9.75% [at 11.4 µM] (inactive)
CCOC(=O)c1c(-c2ccccc2)nc2ccc(Cl)cn12		-22.1% (inactive)
O=C1c2cccnc2C(=O)N1Cc1ccc(F)cc1		7.01% (inactive)
O=C(O)c1ccc2c3c1cccc3c(=O)n1c3ccccc3nc21		-14.5% (inactive)
O=C(O)Cc1ccc2c(c1)N(S(=O)(=O)c1cccc(C(F)(F)F)c1)CC(C(=O)O)O2 (stereo not drawn)		-7.46% [at 2.29 µM] (inactive)
CCC(CC)C(=O)NCCN1CCN(C(=O)C(CC)CC)CC1		2.98% [at 2.29 µM] (inactive)
NS(=O)(=O)c1ccc(NC(=O)Nc2cccc3ccccc23)cc1		-6.44% [at 11.4 µM] (inactive)
S=C(NCCSCc1ccc(Cl)cc1Cl)Nc1ccccc1	7.94 µM (active)	
O=C(NCCCN1CCc2ccccc2C1)Nc1ccc(Cl)cc1		18.3% (inactive)
C[C@@]12CC(=O)[C@@H]3[C@@H](CCC4=CC(=O)CC[C@]43C)[C@@H]1CC=C2CC(=O)O		-10.5% [at 11.4 µM] (inactive)
CC/C=C\CC[C@H](O)C1=CCCCC1=O		-12.1% [at 11.4 µM] (inactive)

SMILES	AC50	activity, negative = inhibition
Cc1ccccc1-c1cncnc1N(C)Cc1ccco1	1.58 µM (active)	
O=c1c2c(-c3cccs3)csc2[nH]c(=S)n1-c1ccccc1	14.1 µM (active)	
O=C(NCc1ccco1)c1cc(C(=O)C2CCCCC2)c[nH]1		-11.4% (inactive)
Cc1c(C=NCCOCc2ccccc2)cnn1C		-18.1% (inactive)
CCCCSc1nnc(-c2ccc(C)cc2)n1C		9.47% (inactive)
COCCn1c(=O)c(-c2ccc(Cl)cc2)nc2cnc(Nc3ccccc3)nc21		-29.4% (inactive)
COC(=O)C/C=C\[C@@H](C)[C@@H](/C=N\O[C@@H](C)c1cc(-c2c(C)cc(C)cc2C)no1)NS(=O)(=O)c1ccc(C)cc1	3.16 µM (active)	
O=c1c(Oc2ccccc2Br)c(C(F)(F)F)oc2c(CN3CCCC3)c(O)ccc12		-24.1% (inactive)
Cc1ccccc1NC(=O)CSc1nc(N2CCCCC2)nc(N2CCCCC2)n1	2 µM (active)	
O=C(CC1(O)CCCCC1)OC1CCCC1		-11.8% [at 11.4 µM] (inactive)
COc1ccc(-c2nc3cnc(N4CCNCC4)nc3n(Cc3cccc(OC)c3)c2=O)cc1	15.8 µM (active)	
Cc1ccc(N=CC2=C(O)CC(c3ccco3)CC2=O)cc1 (stereo not drawn)		-9.52% (inactive)
CC1CCN(CCc2nc3cc(NC(=O)NC4CCCCC4)ccc3n2C)CC1		-7.07% (inactive)
CCOc1ccc(-c2c[n+](=O)c3c(n2[O-])CCCC3)c(OCC)c1		1.52% (inactive)
N#Cc1c(-c2ccccc2)nc(-c2ccccc2)[nH]c1=O		-11% (inactive)
Cc1sc(N/N=C/c2cccnc2)nc1-c1ccccc1		20.5% [at 2.29 µM] (inactive)
C[C@@H](CCC(=O)O)C(=O)O		-7.96% [at 11.4 µM] (inactive)
O=c1c([N+](=O)[O-])cc(C(F)(F)F)cn1Cc1c(Cl)cccc1Cl	14.1 µM (active)	
CC(C)(C)NC(=O)C(=O)NNC(=O)c1ccccc1		5.58% (inactive)
COc1ccc(-c2nc3cnc(Nc4cccc(OC)c4)nc3n(CCC#N)c2=O)cc1	3.98 µM (active)	
COc1cccc(-c2cc(C(=O)Nc3cccc(O)c3)no2)c1	10 µM (active)	
CC(C)C(C(=O)NCC1CCCO1)N(Cc1ccco1)C(=O)CNS(=O)(=O)c1ccc(F)cc1 (stereo not drawn)	5.01 µM (active)	

SMILES	AC50	activity, negative = inhibition
CCC(=O)[C@@H](c1ccccc1)c1ccccn1		-1.45% [at 11.4 µM] (inactive)
COc1ccccc1-c1nnc(SCc2nc3ccccc3s2)n1C	17.8 µM (active)	
COC(=O)[C@@]1(Cc2ccc(F)cc2)[C@H]2c3cc(C(=O)N4CCCC4)n(Cc4ccc(OC(F)(F)F)cc4)c3C[C@H]2CN1C(=O)c1ccccc1	2.51 µM (active)	
Cc1cc2[nH]c(=O)c3ccccc3n2n1		-11% (inactive)
COc1ccc(-n2c(=O)c(-c3ccccc3)nc3cnc(N4CCNCC4)nc32)cc1		-7.64% (inactive)
O=C(COC(=O)c1cccnc1)c1ccc(Cl)c(Cl)c1	0.562 µM (active)	
CN(CCCNC(=O)C1CCC(=O)N1Cc1ccccc1Cl)c1ccccc1 (stereo not drawn)	7.08 µM (active)	
COC(=O)[C@@]1(Cc2ccc(F)cc2)[C@H]2c3cc(C(=O)N4CCCC4)n(CCCNc4ncc(C(F)(F)F)cc4Cl)c3C[C@H]2CN1C(=O)c1ccccc1	2.51 µM (active)	
COC(=O)[C@@]1(Cc2ccc(F)cc2)[C@H]2c3cc(C(=O)N4CCCC4)n(Cc4ccc(Cl)c(C(F)(F)F)c4)c3C[C@H]2CN1C(=O)c1ccccc1	2.51 µM (active)	
O=C(O)CC12C[C@H]3C[C@@H](CC(O)(C3)C1)C2		-10.4% [at 11.4 µM] (inactive)
CCOC(=O)c1c(NC(=O)CSc2nnnn2C)sc(C)c1C	14.1 µM (active)	
COC(=O)CSc1ncc(OC)c(OC)n1		-5.02% (inactive)
Cc1ccc2[nH]c(-c3ccccc3)c(CN(C)C)c(=O)c2c1		9.06% [at 2.29 µM] (inactive)
COc1ccc(N2CCN(Cc3nc4c(c(=O)n(C)c(=O)n4C)n3CC(C)=O)CC2)cc1		-22.5% (inactive)
O=C(c1cnccn1)N1CCC2(CCCN(c3ccccc3)C2)CC1	1.58 µM (active)	
COc1ccccc1NC(=O)c1nc[nH]c1C(=O)Nc1ccccc1OC		16.7% (inactive)
Cn1c(=O)c2[nH]c(SCc3ccccn3)nc2n(C)c1=S	3.98 µM (active)	
O=C(OC(C(=O)NC1CCCC1)c1ccncc1)C1=Cc2ccccc2OC1 (stereo not drawn)	3.98 µM (active)	
C#CCCCO/N=C1/C[C@@H](O)[C@@H](O)[C@@H]2[C@@H]3C(=O)N([C@@H](C)c4ccccc4)C(=O)[C@H]3CC[C@H]12	3.98 µM (active)	
O=C(O)[C@@H]1[C@@H]2C[C@@H]3[C@@H](OC(=O)[C@@H]31)[C@H]2Br		-5.69% [at 11.4 µM] (inactive)
CN(C)C(=O)c1ccc(-c2cncnc2NCCN2CCOCC2)cc1	15.8 µM (active)	
COc1ccc(/C=C(/C#N)C(=O)Nc2cc(C)ccc2C)cc1C(=O)O	inactive	
